The target in assay [1] is Peroxisome proliferator-activated receptor delta (Homo sapiens) (UniProt Q03181). Kind of assay: qHTS assay for small molecule antagonists of peroxisome proliferator-activated receptor delta signaling (AID 588535; active = well fitted inhibition curve with a large enough effect in the signal ratio, with a control signal flat, not every such curve was filed as active; the % refers to the signal ratio; also: potency is read from the fitted curve at half-maximal effect). Put shortly: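 Inhibition of PPAR-delta response element-driven beta-lactamase expression is measured in HEK293T cells exposed to a compound titration series for 18 hrs at 37 C. Half-maximal inhibition comes from Hill equation fitting.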
Chain of Peroxisome proliferator-activated receptor delta (Homo sapiens) (Q03181 whole entry, looked up): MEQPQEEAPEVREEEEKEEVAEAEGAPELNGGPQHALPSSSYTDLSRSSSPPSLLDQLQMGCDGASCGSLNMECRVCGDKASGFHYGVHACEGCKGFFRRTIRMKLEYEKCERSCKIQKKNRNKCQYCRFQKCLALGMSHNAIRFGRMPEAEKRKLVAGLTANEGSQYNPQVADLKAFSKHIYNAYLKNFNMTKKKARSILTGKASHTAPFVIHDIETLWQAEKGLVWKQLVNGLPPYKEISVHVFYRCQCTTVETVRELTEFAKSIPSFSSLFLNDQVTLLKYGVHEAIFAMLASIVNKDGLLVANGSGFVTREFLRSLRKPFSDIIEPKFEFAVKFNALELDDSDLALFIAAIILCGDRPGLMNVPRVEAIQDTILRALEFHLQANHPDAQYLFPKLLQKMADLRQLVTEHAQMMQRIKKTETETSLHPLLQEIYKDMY

Assay [2] concerns the target Peroxisome proliferator-activated receptor gamma (Homo sapiens) (UniProt P37231). Kind of assay: qHTS assay for small molecule agonists of peroxisome proliferator-activated receptor gamma signaling (AID 588536; active = well fitted curve in the direction sought with a large enough effect in the signal ratio, with a control signal flat, not every such curve was filed as active; the % refers to the signal ratio;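 also: 0% = DMSO basal wells and 100% = rosiglitazone at 2 µM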). Put shortly:
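Beta-lactamase reporter read-out: CCF4 fluorescence (ex 405, em 460/530 nm) after 2 h at RT. HEK293 GeneBLAzer cells were treated for 16 h at 37 C. Hill fits gave EC50 and efficacy versus 2 uM rosiglitazone (100%) and DMSO (0%).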

The target is the same in assay [3]. Kind of assay: qHTS assay for small molecule antagonists of peroxisome proliferator-activated receptor gamma signaling (AID 588537; active = well fitted inhibition curve with a large enough effect in the signal ratio, with a control signal flat, not every such curve was filed as active; the % refers to the signal ratio; also: potency is read from the fitted curve at half-maximal effect). Summed up: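 Compounds are tested as concentration series for inhibition of rosiglitazone-driven (50 nM) reporter expression in GeneBLAzer PPAR-gamma-UAS-bla HEK293 cells. After 16 h at 37 C, CCF4 substrate is added for 2 h at room temperature and blue/green fluorescence is measured.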
For orientation: Quantitative high-throughput screening tests each substance at several concentrations.

Assay [4] concerns the target Vitamin D3 receptor (Homo sapiens) (UniProt P11473). Kind of assay: qHTS assay for small molecule antagonists of vitamin D receptor signaling (AID 588541).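 Also: receptor activated by calcitriol during compound treatment; series mostly up to about 77 µM; % is scaled to controls: 0 for no effect and ±100 for the full control effect.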 Summed up:
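VDR-UAS-bla HEK293T cells (2000/well, 2% charcoal-stripped FBS) were treated with titrated compounds plus 1-alpha,25-dihydroxyvitamin D3 (50 nM or 3 nM final) for 16 h at 37 C. CCF4 beta-lactamase fluorescence was read; Hill fits gave IC50.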

Assay [5] can be described thus: qHTS assay for small molecule agonists of retinoid X receptor alpha signaling (AID 588544). Conditions: HEK293T RXRa-UAS-bla, beta-lactamase reporter, 18 h; 530 nm emission.
For assay [6], the target named is Retinoic acid receptor RXR-alpha (Homo sapiens) (UniProt P19793). Described as above.
Chain of Retinoic acid receptor RXR-alpha (Homo sapiens) (P19793 whole entry, looked up): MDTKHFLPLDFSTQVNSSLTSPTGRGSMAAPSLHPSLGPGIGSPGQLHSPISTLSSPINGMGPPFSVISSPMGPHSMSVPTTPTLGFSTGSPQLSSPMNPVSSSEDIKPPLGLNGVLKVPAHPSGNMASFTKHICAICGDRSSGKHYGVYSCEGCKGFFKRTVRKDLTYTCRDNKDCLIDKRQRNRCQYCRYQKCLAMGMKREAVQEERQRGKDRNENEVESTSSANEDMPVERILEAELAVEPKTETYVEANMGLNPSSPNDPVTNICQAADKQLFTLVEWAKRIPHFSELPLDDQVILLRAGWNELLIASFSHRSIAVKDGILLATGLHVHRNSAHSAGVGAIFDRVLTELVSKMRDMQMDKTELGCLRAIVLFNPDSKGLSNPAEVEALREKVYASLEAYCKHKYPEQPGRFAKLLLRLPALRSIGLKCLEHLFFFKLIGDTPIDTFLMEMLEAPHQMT
Assay [7] addresses Thyroid hormone receptor beta (Homo sapiens) (UniProt P10828). Kind of assay: qHTS assay for small molecule agonists of thyroid hormone receptor beta signaling (AID 588545). Put shortly:
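In this cell-based screen, titrated compounds act on HEK 293 cells held in medium with 2% charcoal/dextran FBS, NEAA and pyruvate for 18 hrs at 37 C. Responses are expressed relative to T3 (10 nM) as 100% and basal DMSO as 0%.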

Assay [8] can be described thus: qHTS assay for small molecule antagonists of retinoid X receptor alpha signaling (AID 588546; active = well fitted inhibition curve with a large enough effect in the signal ratio, with a control signal flat, not every such curve was filed as active; the % refers to the signal ratio;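 also: cells stimulated with 9-cis-retinoic acid as agonist; % is scaled to controls: 0 for no effect and ±100 for the full control effect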). Particulars: HEK293T RXRa-UAS-bla, beta-lactamase ratio, antagonist mode; measured here: W530 green channel, cytotoxicity proxy. Summed up: (§1)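 Beta-lactamase reporter inhibition, read as CCF4 fluorescence ratio (ex 405, em 460/530 nm) after 2 h at RT. HEK293T UAS-bla cells, 2500/well, were stimulated with 9-cis-RA at 500 or 100 nM final alongside test compound for 18 h at 37 C.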

In assay [9] the target is Retinoic acid receptor RXR-alpha (Homo sapiens) (UniProt P19793). Described as above. Particulars: HEK293T RXRa-UAS-bla, beta-lactamase ratio, antagonist mode. Summed up:
as §1

For assay [10], the target named is Thyroid hormone receptor beta (Homo sapiens) (UniProt P10828). Kind of assay: qHTS assay for small molecule antagonists of thyroid hormone receptor beta signaling (AID 588547; active = well fitted inhibition curve with a large enough effect in the signal ratio, with a control signal flat, not every such curve was filed as active; the % refers to the signal ratio;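 also: cells stimulated with 0.4 nM T3 agonist during compound exposure; series mostly up to about 77 µM; % is scaled to controls: 0 for no effect and ±100 for the full control effect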). Conditions: TR-UAS-bla HEK293, beta-lactamase ratio, antagonist mode, 18 h. Put shortly: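 TR-UAS-bla GripTite HEK293 cells in 2% charcoal/dextran FBS medium were preincubated 4 h at 37 C, given compound (0.59 nM to 92 uM) plus 0.4 nM T3 (final) for 18 h, then CCF4 for 2 h at RT; Hill fit gave IC50.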
Chain of Thyroid hormone receptor beta (Homo sapiens) (P10828 whole entry, looked up): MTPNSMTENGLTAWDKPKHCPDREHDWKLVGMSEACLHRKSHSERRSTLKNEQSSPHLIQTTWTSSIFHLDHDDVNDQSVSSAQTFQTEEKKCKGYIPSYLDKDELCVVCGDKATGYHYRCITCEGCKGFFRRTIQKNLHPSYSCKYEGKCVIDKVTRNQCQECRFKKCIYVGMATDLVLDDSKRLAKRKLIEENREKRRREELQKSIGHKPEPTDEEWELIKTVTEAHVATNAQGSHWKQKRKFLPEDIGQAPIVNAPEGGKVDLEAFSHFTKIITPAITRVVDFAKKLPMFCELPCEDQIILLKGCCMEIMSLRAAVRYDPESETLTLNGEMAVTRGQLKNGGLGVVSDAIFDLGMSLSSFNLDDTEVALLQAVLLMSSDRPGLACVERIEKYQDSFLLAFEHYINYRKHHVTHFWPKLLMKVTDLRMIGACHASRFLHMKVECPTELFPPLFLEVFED

This note sets out measurements from PubChem BioAssay (NCATS).

The structures appear in SMILES notation. Where “and” joins values, the source holds several entries; their conditions need not be identical. Equal values may be shown once. Results filed as inconclusive are left out. Some compounds were tested as several samples or in several runs, with calls that do not always agree. Calls of active or inactive are those of the source. Unless noted, calls follow the shape of the full dose curve.

Chain of Vitamin D3 receptor (Homo sapiens) (P11473 whole entry, looked up): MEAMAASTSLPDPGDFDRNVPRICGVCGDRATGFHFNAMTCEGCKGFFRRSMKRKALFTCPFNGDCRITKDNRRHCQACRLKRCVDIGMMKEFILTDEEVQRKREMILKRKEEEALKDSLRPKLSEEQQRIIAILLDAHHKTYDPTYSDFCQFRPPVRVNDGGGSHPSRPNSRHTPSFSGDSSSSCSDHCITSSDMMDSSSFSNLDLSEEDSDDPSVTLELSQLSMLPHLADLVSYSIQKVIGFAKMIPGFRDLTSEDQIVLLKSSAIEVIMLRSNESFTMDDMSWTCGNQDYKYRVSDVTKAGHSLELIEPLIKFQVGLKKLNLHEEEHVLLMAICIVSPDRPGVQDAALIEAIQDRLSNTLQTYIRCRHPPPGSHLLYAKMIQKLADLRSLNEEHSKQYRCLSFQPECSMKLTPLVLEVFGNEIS
Chain of Peroxisome proliferator-activated receptor gamma (Homo sapiens) (P37231 whole entry, looked up): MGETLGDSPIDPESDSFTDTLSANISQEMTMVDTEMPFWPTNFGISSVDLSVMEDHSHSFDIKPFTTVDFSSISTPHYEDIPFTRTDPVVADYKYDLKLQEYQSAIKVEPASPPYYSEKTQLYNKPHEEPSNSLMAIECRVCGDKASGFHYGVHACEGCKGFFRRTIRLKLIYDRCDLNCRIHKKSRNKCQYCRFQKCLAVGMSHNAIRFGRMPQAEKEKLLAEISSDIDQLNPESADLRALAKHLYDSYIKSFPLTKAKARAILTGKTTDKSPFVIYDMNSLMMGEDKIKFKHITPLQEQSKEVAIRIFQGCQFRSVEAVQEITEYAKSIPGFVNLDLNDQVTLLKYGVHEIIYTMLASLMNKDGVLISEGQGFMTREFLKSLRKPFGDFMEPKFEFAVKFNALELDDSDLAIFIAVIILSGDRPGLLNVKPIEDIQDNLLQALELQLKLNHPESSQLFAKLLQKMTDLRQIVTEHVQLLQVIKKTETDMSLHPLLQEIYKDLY

As to `O=C(OCc1ccccc1)c1ccccc1`, the Potency entry in assay [1] and in assay [3] was “inactive” each time. For the same compound, the outcome in assay [2], in assay [4], in assay [6] and in assay [7] was inactive. For the same compound, the values for the max response in assay [5], in [8] and in assay [9] were 2.86%, -18.5% and -1.47% (inactive), respectively. The activity change % (negative = inhibition) in assay [10] is 12.6% (inactive).
Turning to `c1cnc2c(c1)ccc1cccnc12`, the Potency in [1] is 17.8 µM (active). In [10], the activity change % (negative = inhibition) is -10.3% (inactive).
As to `CCCOC(=O)c1ccc(O)cc1`, the Potency result in assay [1] is “inactive”. Also, the compound was called inactive in [2], in assay [4], in [6] and in [7]. Moreover, the Potency result in assay [3] is “inactive and 35.5 µM (active)”. For the same compound, the max response in [5] was -11.1% and -2.66% and -11%; in [8], -12% and 3.27% and -2.1%; in [9], -6.42% (inactive) and -2.27% (inactive) and -9.81% (inactive). Moreover, in [10], the activity change % (negative = inhibition) is -17.9% (inactive) and -8.82% (inactive) and 6.79% (inactive).
On to `Oc1ccccc1O`, for which the result in [2], in [6] and in [7] was inactive. Besides, in assay [5], the max response was 7.41%. Besides, the activity change % (negative = inhibition) in assay [10] is -12.3% (inactive).
Regarding `O=C(Nc1ccccc1)c1cc([N+](=O)[O-])ccc1Cl`, the Potency result in [1] was “inactive”. Moreover, in [7], the result was inactive. Besides, the max response in assay [8] is -9.1%; in assay [9], -13.8% (inactive). Besides, the activity change % (negative = inhibition) in assay [10] was 9.48% (inactive).
`NCCO`: the max response in assay [5] is -11.3%; in assay [8], -11.1%; in assay [9] it was 21.6% (inactive). Moreover, the compound was classed as inactive in assay [6]. In assay [10], the activity change % (negative = inhibition) is -5.7% (inactive).
Consider `S=c1[nH]c2ccccc2s1`, for which the Potency result in assay [1] and in assay [3] was “inactive” throughout. In addition, the compound was classed as inactive in [4], in assay [6] and in assay [7]. The max response in assay [5] is -3.92%; in assay [8] it was 0.276% and 7.73%; in assay [9], 18% (inactive) and -15.5% (inactive). In addition, the activity change % (negative = inhibition) in assay [10] was -9.82% (inactive) and 10.5% (inactive).
With `Nc1nc2ccc([N+](=O)[O-])cc2s1`, in assay [1], the Potency entry is “inactive”. For the same compound, the compound was called inactive in assay [2] and in [4]. In addition, the max response in [8] was 0.666%; in assay [9] it was 16.9% (inactive). Further, the activity change % (negative = inhibition) in assay [10] was -2.47% (inactive).
Regarding `Nc1ccc(O)c(C(=O)O)c1`, the Potency result in [1] and in [3] was “inactive” each time. Further, the compound was classed as inactive in assay [2], in assay [4] and in [6]. Further, the max response was -5.65% and -3.05% in assay [5]; 7.86% and -11.8% in assay [8]; 19.2% (inactive) and -15.8% (inactive) in assay [9].
With `C#C[C@]1(O)CC[C@H]2[C@@H]3CCc4cc(O)ccc4[C@H]3CC[C@@]21C`, the Potency entry in [1] is “inactive”. The call in assay [7] was inactive. In addition, in assay [10], the activity change % (negative = inhibition) was -23% (inactive).
Consider `CCCCCCCCCCCCCCCCCC(=O)O`, for which the result in assay [2] and in [6] was inactive. Besides, the Potency result in assay [3] was “inactive”. For the same compound, the max response in assay [5] is 13.3% and -12.8% and -7.59%; in assay [8], -4.53% and -8.3% and -3.54%; in assay [9], -9.45% (inactive) and 1.81% (inactive) and 3.06% (inactive).
For `C=CCCCCCCCCC(=O)O`, the compound was called inactive in [2], in assay [4], in assay [6] and in assay [7]. For the same compound, the results for the max response in assay [5], in [8] and in assay [9] were -10%, -3.51% and -16.4% (inactive), respectively. The activity change % (negative = inhibition) in assay [10] is -5.71% (inactive).
With `O=C(O)[C@H](O)[C@@H](O)[C@H](O)[C@H](O)CO`, the Potency entry in assay [1] and in assay [3] was “inactive” each time. In addition, the compound was classed as inactive in assay [2], in [4], in assay [6] and in assay [7]. Moreover, the max response in [5] is -12.4%; in [8] it was -7.65%; in assay [9] it was 4.17% (inactive). Further, in assay [10], the activity change % (negative = inhibition) is 19.6% (inactive).
For the compound `CC(C)OC(=O)c1cc(C(=O)OC(C)C)cc([N+](=O)[O-])c1`, the Potency result in assay [1] was “inactive”. The compound was classed as inactive in [4]. Besides, the max response in assay [8] was -0.986%; in [9] it was -4.84% (inactive). For the same compound, the activity change % (negative = inhibition) in assay [10] is 6.57% (inactive).
Consider `O=c1cc(-c2ccccc2)oc2ccccc12`, for which the Potency entry in [1] was “inactive”. The compound was classed as inactive in [2], in assay [4], in assay [6] and in assay [7]. In addition, the results for the max response in [5], in assay [8] and in assay [9] were 18.8%, -11.8% and -22.5% (inactive), respectively. The activity change % (negative = inhibition) in assay [10] was -4.06% (inactive) and 9.92% (inactive).
`CC1(C)S[C@@H]2[C@H](NC(=O)[C@H](N)c3ccccc3)C(=O)N2[C@H]1C(=O)O`: the compound was called inactive in [2] and in assay [6]. Further, the max response in assay [5] was -24.6%; in assay [8], -6.23%; in assay [9], -0.87% (inactive).
With `Nc1ccc([N+](=O)[O-])cc1O`, the Potency entry in [1] is “inactive”. Besides, the compound was classed as inactive in [4], in assay [6] and in [7]. The max response in assay [5] was 5.77%; in assay [8] it was 3.08% and -8.59%; in [9] it was -3.43% (inactive) and -7.43% (inactive). Further, the activity change % (negative = inhibition) in [10] is 10% (inactive) and 1.31% (inactive).
